Screening data deposited in PubChem by National Center for Advancing Translational Sciences (NCATS).
uPA generation: qHTS for Inhibitors of Cell Surface uPA Generation; Potency, µM (titrated, usually from 38.3 µM), inactives show at the top dose activity change, negative = inhibition, hits mostly inhibitors; AID 540303, 2011; cell surface uPA generation assay, qHTS; 0.31% of 330,000 active; active = well fitted inhibition curve with a large enough effect; inconclusive = small, poorly fitted or top-dose-only effect; inactive = no such curve, though single readings can be large or run the other way; tested in mouse RAW 264.7 cells; note: potency is the fitted concentration of half-maximal effect; nearly all actives have a fitted effect of over 55% in size
DT40 TDP1 CPT: qHTS for Inhibitors of human tyrosyl-DNA phosphodiesterase 1 (TDP1): qHTS in cells in presence of CPT; 12% of 420,000 active; Potency, µM (series often up to 46.2 µM), without a hit: at the top dose activity change, negative = growth inhibition, hits mostly inhibitors; AID 686979, 2013; chicken DT40 Tdp1-/-;hTDP1 cells + 20 nM CPT, ATP luminescence, 48 h; note: potency is the fitted concentration of half-maximal effect; nearly all actives have a fitted effect of over 55% in size
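Chicken DT40 Tdp1-/- cells complemented with human TDP1, 400 cells/well, exposed to compounds plus 20 nM camptothecin for at least 48 h at 37 C; viability read as ATP content by CellTiter-Glo luminescence.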
HT1080-NT tox: qHTS for induction of synthetic lethality in tumor cells producing 2HG: qHTS for the HT-1080-NT fibrosarcoma cell line | HT-1080-NT fibrosarcoma viability, CellTiter-Glo ATP luminescence, 48 h | AID 686970, 2013 | Potency, µM (doses to about 46.1 µM), inactives show at the top dose activity, negative = less viability, actives largely listed as cytotoxic | 1.6% of 360,000 active;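 note: NT is the 2HG producing partner of a matched IDH1 knockdown line; potency is the fitted concentration of half-maximal effect; 0% = DMSO-treated cells and -100% = media-only wells without cells; nearly all actives have a fitted effect of over 55% in size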
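Viability of the 2HG-overproducing fibrosarcoma line after 48 hours of compound exposure at 37 degrees C was determined by luminescence with CellTiter-Glo, and concentration-effect curves were then fitted and categorized.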
IL-1B inflam inh: qHTS for Inhibitors of Inflammasome Signaling: IL-1-beta AlphaLISA Primary Screen | THP-1 LPS/ATP IL-1B secretion, AlphaLISA, 16 h; hits give low values | activity change, % at 57.5 µM | 4.7% of 360,000 active | AID 743279, 2014; in the data active = activity change below about -50%; inconclusive = mostly about -30% to -49%
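Secreted IL-1B measured by AlphaLISA bead assay after 16 h compound exposure of THP-1 cells; compounds (final up to 57.5 uM) added 1 h before LPS (250 ng/mL) and ATP (1.25 mM) stimulation; lower signal means less secretion.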
HT1080 IDH1KD tx: qHTS for induction of synthetic lethality in tumor cells producing 2HG: qHTS for the HT-1080-IDH1KD cell line; HT-1080 IDH1 knockdown viability, ATP luminescence, 48 h; Potency, µM (doses to about 46.1 µM), for the others: top-dose activity, negative = toxicity, most hits filed as cytotoxic; 2% of 360,000 active;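 note: potency is the fitted concentration of half-maximal effect; 0% = DMSO wells and -100% = cell-free medium wells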
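Luminescent ATP read-out (CellTiter-Glo, 10 min at room temperature) after 48 h compound exposure at 37 °C gave viability of IDH1-knockdown HT-1080 cells. Activity was normalised to DMSO and cell-free wells, then fitted as concentration-response curves.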
TDP1 cell noCPT: qHTS for Inhibitors of human tyrosyl-DNA phosphodiesterase 1 (TDP1): qHTS in cells in absence of CPT | AID 686978, 2013 | DT40 Tdp1-/- hTDP1 cells, no CPT, ATP luminescence, 48 h | Potency, µM (top dose mostly 46.2 µM), for inactives: at the highest dose activity change, negative = growth inhibition, hits mostly inhibitors | 15% of 420,000 active; note: potency is the fitted concentration of half-maximal effect; nearly all actives have a fitted effect of over 55% in size
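Camptothecin absent (DMSO only). Human TDP1-complemented DT40 knockout cells, 400 cells/well, 37 °C for minimum 48 hr; ATP measured via CellTiter-Glo, 30 min dark incubation, luminescence.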
Starred values were filed as active, the others as inactive; ? = inconclusive; · = not tested or not shown; ! = not confirmed by another sample. A selection: hits, their analogues and other compounds. The true share with any hit is near 19%. Unless noted, calls come from the whole dose curve; as a rule, active = well fitted curve in the direction sought with a large enough effect; inconclusive = small, poorly fitted or top-dose-only effect, or another doubt; inactive = no such curve, though single readings can be large; an effect the other way counts as inactive or inconclusive. Unless noted, % is set by controls: 0 for no effect and ±100 for the full control effect.

SMILES	uPA generation	DT40 TDP1 CPT	HT1080-NT tox	IL-1B inflam inh	HT1080 IDH1KD tx	TDP1 cell noCPT
Cc1cc(Cl)ccc1NS(=O)(=O)c1ccc2c(c1)CC(C)N2C(=O)C1CCC1 (stereo not drawn)	·	18µM*	·	·	·	16µM*
CC(C)Cn1c(N)c(C(=O)COC(=O)COc2cccc(C(F)(F)F)c2)c(=O)n(C)c1=O	8%	-19%	1%	13	5%	-8%
COc1ccc(OC)c(NC(=O)CCN2C(=O)c3cccc([N+](=O)[O-])c3C2=O)c1	-4%	-4%	7%	6	8%	23%
CC1C(=O)N(Cc2cn(CC3CCCCC3)nn2)CCS(=O)(=O)N1Cc1ccc(-c2ccc(Cl)cc2)cc1 (stereo not drawn)	·	16µM*	?	-6	16µM*	8.2µM*
CC(C)(C)c1ccc(/C=C/C(=O)Nc2cccnc2)cc1	-10%	?	?	-52*	?	?
COc1ccc(-c2ccc3[nH]c4c(c3c2)CCN2C[C@@H]([C@H](C)OC(=O)Nc3cc(Cl)cc(Cl)c3)[C@@H](N(C)C(=O)Nc3cc(Cl)cc(Cl)c3)C[C@@H]42)cc1	·	?	-19%	-18	-4%	?
O=c1[nH]c(C2CCN(S(=O)(=O)c3ccc(S(=O)(=O)NC4CC4)cc3)CC2)nc2c1nnn2Cc1ccccc1	1%	-4%	?	?	-20%	-18%
CCCN(CCC)CC(O)Cn1cc(/C=C/C(=O)c2ccc(OC)cc2)c2ccccc21 (stereo not drawn)	·	?	·	·	·	5.2µM*
CCC(=O)NNC(=S)NC(=O)c1ccc(C)cc1	·	?	-4%	-61*	-25%	10µM*
CCn1c(=O)cc(SCC(=O)N2CCN(c3ccccc3F)CC2)c2ccccc21	-5%	?	-7%	-17	-5%	26µM*!
Cc1ccc(S(=O)(=O)N2CCN(c3ccnc4cc(Cl)ccc34)CC2)cc1	-14%	23µM*	?	-81*	-29%	23µM*
Cc1sc2ncnc(SCC(=O)N3CCOCC3)c2c1C	?	-5%	13%	-6	-3%	0%
C=CCn1c(SCC(=O)c2ccc(O)c(O)c2)nnc1-c1ccc(OC)cc1	?	21µM*	1%	52	-2%	16µM*
O=C(c1sc2cc(Cl)ccc2c1Cl)N1CCN(CCc2ccccn2)CC1	0%	-22%	-16%	-10	-17%	?
COc1ccc(C)cc1NC(=O)c1cc(S(=O)(=O)NCCC2=CCCCC2)ccc1F	·	21µM*	·	·	·	?
COc1ccc(C2=NN(C(N)=S)C(c3ccco3)C2)cc1 (stereo not drawn)	-15%	?	9%	0	-7%	-23%
O=C(c1ccccc1)C1CN(c2ccccc2)CC1c1ccc(Cl)cc1 (stereo not drawn)	-1%	?	-1%	12	2%	16µM*
Nc1ccccc1OCCOc1ccccc1N	-3%	5%	-1%	-24	-9%	-2%
CCOC(=O)CSc1cc(-c2ccccc2)nc2ncnn12	-3%	-9%	?	·	18µM*	?
Cc1c(Nc2ccc3nonc3c2[N+](=O)[O-])c(=O)n(-c2ccccc2)n1C	-3%	4%	-18%	15	-12%	-1%
CCOC(=O)N=Nc1c(O)n(CC(=O)OC)c2ccccc12	-2%	2%	16%	8	15%	4%
Cc1[nH]nc2c1C(c1ccc(Cl)cc1)C(C#N)=C(N)O2 (stereo not drawn)	-8%	-30%	10%	-6	14%	?
C=CCn1c(SCC(=O)N2CCN(c3ccccc3)CC2)nc2c([nH]c3ccccc32)c1=O	-1%	16µM*	4%	4	0%	12µM*
COc1ccc(C2=CCCCCC2)cc1OC	·	?	2%	7	1%	12µM*
Cc1ncc(CO)c(/C=N/NC(=O)c2cc3c(s2)CCCC3)c1O	6.3µM*	5.8µM*	?	90	2.6µM*	7.3µM*
SMILES	uPA generation	DT40 TDP1 CPT	HT1080-NT tox	IL-1B inflam inh	HT1080 IDH1KD tx	TDP1 cell noCPT
COc1ccc(CCC(C)NCc2ccccc2OC)cc1 (stereo not drawn)	-19%	26µM*	0%	-82*	-5%	?
CCOc1cc(N2CCOCC2)c(OCC)cc1NC(=O)C1CCCC1	1%	?	4%	0	3%	29µM*
C/C(=N\NC(=O)CN(c1ccc(Oc2ccccc2)cc1)S(C)(=O)=O)C(C)(C)C	-3%	-16%	3%	3	0%	-19%
COc1ccccc1NS(=O)(=O)c1cccc(C(=O)OCC(=O)NC2CC2)c1	3%	-2%	0%	9	2%	-15%
CCc1ccc(NC(=O)C(=O)NCCN2CCN(C(=O)c3ccc(OC)cc3)CC2)cc1	·	?	-3%	-5	-13%	13µM*
CCn1c(C)nc2cc(NS(=O)(=O)c3ccccc3)cc(C(=O)N3C[C@@H](C)O[C@@H](C)C3)c21	·	-3%	·	·	·	-15%
CCN(CC(=O)Nc1cccc(S(=O)(=O)N2CCCC2)c1)CC(=O)Nc1ccccc1OC	1%	-3%	-4%	1	-1%	?
COc1cc(C)ccc1OCc1cc(C(=O)NCCN2CCOCC2)no1	-2%	5%	13%	-7	-2%	-2%
Cc1cccc(C)c1OCC(=O)NCC1(N(C)C)CCCCC1	·	-5%	·	·	·	-20%
Cc1ccc(C)c(OCCCC(=O)Nc2ccccc2C(N)=O)c1	4%	?	-20%	-3	-7%	16µM*
CCCCN(C)CCN1C(=O)C2C(C(=O)Nc3ccc(Cl)cc3)C3C=CC2(O3)C1C(=O)NC1CCCCC1 (stereo not drawn)	-1%	9%	-19%	-60*	?	-16%
C1=C(C(c2nnnn2C2CCCCC2)N2CCCCC2)COc2ccccc21 (stereo not drawn)	5%	?	13%	32	-2%	16µM*
